This is one part of a sample in which hits are shown more often than they occur.
Giardia FBPA inh – blocks Giardia fructose-bisphosphate aldolase activity | Potency, µM (titrated, usually from 59.6 µM), for inactives: at the top dose activity, negative = inhibition, hits mostly inhibitors | hit rate 0.71% among 290,000 | A8B2U2 | purified Giardia FBPA; further: potency means the concentration at half of the fitted maximal effect; on the % scale 0 is the no-effect control and ±100 the full control effect; nearly all actives have a fitted effect of over 55% in size
Target sequence (A8B2U2 whole entry, looked up): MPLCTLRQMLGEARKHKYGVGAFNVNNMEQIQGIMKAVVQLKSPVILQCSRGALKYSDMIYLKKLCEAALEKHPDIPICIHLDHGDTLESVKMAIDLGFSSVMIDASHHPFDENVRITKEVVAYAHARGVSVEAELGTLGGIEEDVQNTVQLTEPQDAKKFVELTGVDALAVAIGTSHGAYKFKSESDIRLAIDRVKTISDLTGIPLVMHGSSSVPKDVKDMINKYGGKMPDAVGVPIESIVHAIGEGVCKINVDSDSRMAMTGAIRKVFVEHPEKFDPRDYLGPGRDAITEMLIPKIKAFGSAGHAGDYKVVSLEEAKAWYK
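40 nM FBPA preincubated 10 min at RT with compound (up to 57.5 uM final), then substrate plus GAPDH/TPI/NAD/arsenate coupling and diaphorase/resazurin added. Fluorescence read after 20 min at RT, 525/598 nm.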
Tb PYK inh – inhibitors of Trypanosoma brucei pyruvate kinase; hit rate 0.12% among 410,000; TbPYK enzyme, Kinase-Glo Plus ATP luminescence, 45 min; Q57TT1; Potency, µM (doses to about 76.8 µM), without a hit: at the highest dose activity, negative = inhibition, usual class: inhibitors; further: potency means the concentration at half of the fitted maximal effect; on the % scale 0 is the no-effect control and ±100 the full control effect; nearly all actives have a fitted effect of over 50% in size
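ADP (130 uM final) triggers the TbPYK reaction after compound addition; incubation is 45 min at room temperature. Kinase-Glo Plus is then added and luminescence imaged. Normalized data are fitted to concentration-effect curves.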
RE007 growth inh – less growth of the S. pombe RE007 Vpr strain. S. pombe RE007 Vpr strain, BacTiter-Glo ATP luminescence, 24 h. Potency, µM (doses to about 92.2 µM), without a hit: top-dose activity change, negative = less growth, actives largely listed as inhibitors. hit rate 0.21% among 360,000. AID 651644; active means well fitted falling curve with a large enough effect; inconclusive means small, poorly fitted or top-dose-only effect; inactive means no such curve, though single readings can be large or run the other way; further: potency means the concentration at half of the fitted maximal effect; on the % scale 0 is the no-effect control and ±100 the full control effect; nearly all actives have a fitted effect of over 50% in size
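Fission yeast strain RE007, carrying one chromosomally integrated HIV-1 vpr copy, was seeded at OD 0.01 in PMG+AL medium with 23 nL pinned compound. After 24 h at 30 °C and 99% humidity, viability was read by BacTiter-Glo luminescence.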
Cycloheximide cs – affects cycloheximide protein synthesis inhibition readout, counter-screen; cell reporter, cycloheximide protein synthesis inhibition counterscreen; max response, %; hit rate 12% among 300,000; in the data active means max response mostly above about 13%, no sharp cut-off; inactive means mostly below about 14%; further: read at 38.3 µM for the half of the compounds with a filed dose; 0% is about no effect
Shiga toxin inh – Shiga toxin inhibition; Vero cells, Shiga toxin protein synthesis inhibition reporter; inhibition, % at 38.7 µM; hit rate 9.2% among 290,000; in the data active means inhibition mostly above about 28%, no sharp cut-off; inactive means mostly below about 43%; further: 0% is about no effect
LmPK inhibitor – blocks Leishmania mexicana pyruvate kinase activity; Potency, µM (series often up to 57.5 µM), for the others: at the top dose activity change, negative = inhibition, most hits filed as inhibitors; purified LmPK, Kinase-Glo ATP luminescence, 1 h; Q27686; AID 1721; hit rate 0.37% among 290,000; further: potency means the concentration at half of the fitted maximal effect; on the % scale 0 is the no-effect control and ±100 the full control effect
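Kinase-Glo luminescence read after 1 h RT reaction of 0.1 nM LmPK with 0.5 mM PEP and 0.1 mM ADP. Activity scaled between uninhibited and enzyme-free controls.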
An asterisk follows results filed as active; ? = inconclusive; nt = no result shown; [ ] = another dose, or the depositor's remark. Unless noted, the call rests on the fitted dose curve; in most records, active means well fitted curve in the direction sought with a large enough effect; inconclusive means small, poorly fitted or top-dose-only effect, or another doubt; inactive means no such curve, though single readings can be large; an effect the other way counts as inactive or inconclusive.

SMILES	Giardia FBPA inh	Tb PYK inh	RE007 growth inh	Cycloheximide cs	Shiga toxin inh	LmPK inhibitor
O=C(NNCc1ccc(O)cc1)c1ccccc1Cl	15%	4%	4%	46*	39*	1%
Cc1cc(C)cc(NC(=O)c2ccccc2CC[N+](=O)[O-])c1	2%	-3%	-14%	6	13	3%
CCOC(=O)c1csc(-c2sccc2Br)n1	-6%	-22%	?	51*	54*	16µM*
CCn1c(Cn2nnc(-c3ccccc3)n2)nnc1SCC(=O)Nc1ccc(C(C)=O)cc1	12%	-2%	-7%	44*	57*	4%
COC(=O)c1cc2oc3ccccc3c2n1Cc1nc(-c2cccc(Cl)c2)oc1C	nt	1%	nt	nt	nt	nt
Cc1cc(C)cc(NC(=O)CSc2nnc(-c3ccccc3C)o2)c1	-8%	-3%	-2%	36*	43	0%
Cc1oc2c(c1C(=O)c1ccc(Cl)cc1)C(=O)C(=O)c1ccccc1-2	0.89µM*	3%	-15%	6	-2	-1%
N#C/C(=C\c1ccc[nH]1)C(=O)Nc1ccccc1[N+](=O)[O-]	nt	-6%	-5%	22*	67*	-17%
O=C(CSc1nnc(COc2ccccc2)o1)N1CCCCC1	3%	-1%	-6%	4	-4	7%
CCn1ccc2cc(S(=O)(=O)N3CCC(C(=O)NCCOC)CC3)ccc21	nt	-2%	nt	nt	nt	nt
O=C(NCC1CC1)NC(=O)c1c(F)cccc1Cl	0%	4%	4%	15*	28	4%
Cc1ccc(Nc2nnc(SC3CCOC3=O)s2)cc1 (stereo not given)	-21%	-6%	-2%	1	13	-3%
COc1ccc(C(=O)CNc2ccccc2C#N)cc1	0%	6%	-23%	28*	76*	6%
CCOc1ccc2nc(NC(=O)Cc3cccs3)sc2c1	-1%	-12%	-1%	40*	84*	-9%
COc1ccc(/C=N/n2c(-c3cccs3)n[nH]c2=S)cc1	4%	1.3µM*	-6%	-2	-14	-22%
O=S(=O)(c1cnc[nH]1)N1CCN(c2ccc(F)cc2)CC1	11%	2%	-2%	-1	-6	-1%
Cc1cc(C(=O)Nc2ccccc2C)on1	13%	2%	9%	0	-2	0%
Cc1ccccc1-c1nc2sc3c(c2c(=O)n1N)CCCC3	0%	9%	-26%	43*	75*	6%
CCOC(=O)C1(Cc2ccc(OC)cc2)CCN(C(=O)CCc2cnccn2)CC1	-5%	2%	-4%	14*	36	-2%
O=C(COC(=O)c1ccco1)c1ccc(Cl)cc1	-4%	3%	14%	29*	104*	1%
Cc1nn(C(C)(C)C)c(C)c1/C=N/OC(=O)Nc1ccc(Cl)c(Cl)c1	-14%	3%	13%	-4	-18	-1%
COc1ccc2c(c1)c(N1CCCC1=O)c(C(=O)Nc1cc(C)c(Cl)cc1OC)n2C	nt	1%	nt	nt	nt	nt
CC(=O)Nc1ccc(-n2cc(-c3ccccc3)[nH]c2=S)cc1	0%	3.2µM*	5%	5	6	?
O=[N+]([O-])c1ccc(NN=Cc2ccccc2O)nc1	nt	9%	-14%	nt	nt	nt
Cc1ccccc1NC(=O)/C(C#N)=C/c1ccc[nH]1	10%	-14%	3%	30*	26	3%
CCC(C)NC(=O)c1cc2n(n1)CCCN(Cc1ccc(C)cc1)C2=O (stereo not given)	nt	0%	nt	nt	nt	nt
COC(=O)C1=C(C)NC(C)=C(C(=O)OC)C1C(=O)OCc1nnc(-c2ccccc2Cl)o1	nt	-5%	11%	nt	nt	nt
N#CC(C#N)=NNc1ccc(S(=O)(=O)N2CCCCC2)cc1	15%	-8%	nt	-2	-3	5%
O=C(NC1CCCCC1)C(c1cc2c(cc1[N+](=O)[O-])OCO2)N1CCCCC1 (stereo not given)	-22%	nt	nt	16	54*	1%
Nc1ccn([C@@H]2O[C@H](CO)[C@@H](O)C2(F)F)c(=O)n1	nt	0%[157 µM]	nt	nt	nt	nt

Bioassay records: PubChem BioAssay, National Center for Advancing Translational Sciences (NCATS)
